A selection: hits, their analogues and other compounds. The true share with any hit is near 1.8%.
GLP1R cytotox = cytotoxicity in counter-screen for GLP-1R inverse agonists; Potency, µM (top dose mostly 38.3 µM), inactives show at the top dose activity change, negative = inhibition, hits mostly inhibitors; HEK293 cAMP-luciferase reporter cells, luminescence, 24 h; AID 624418; 410,000 tested, 0.13% active;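 also: loss of luciferase light is scored as toxicity; % is scaled to controls: 0 for no effect and ±100 for the full control effect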
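Compound-treated cells are incubated 24 hr at 37 deg C under 5% CO2 after a 12 hour attachment period, then luciferase detection reagent is added and luminescence is measured following 12 min at room temperature; lowered signal indicates toxicity.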
GLP1R inv ag = GLP-1 receptor (human) inverse agonism | HEK293 GLP-1R CRE-luciferase, luminescence, 24 h; GLP-1R form is constitutively active | AID 624417 | P43220 | Potency, µM (doses to about 38.3 µM), for the others: at the highest dose activity change, negative = inhibition, usual class: inhibitors | 410,000 tested, 1.6% active; also: % is scaled to controls: 0 for no effect and ±100 for the full control effect; nearly all actives have a fitted effect of over 55% in size
Target sequence (P43220 whole entry, looked up): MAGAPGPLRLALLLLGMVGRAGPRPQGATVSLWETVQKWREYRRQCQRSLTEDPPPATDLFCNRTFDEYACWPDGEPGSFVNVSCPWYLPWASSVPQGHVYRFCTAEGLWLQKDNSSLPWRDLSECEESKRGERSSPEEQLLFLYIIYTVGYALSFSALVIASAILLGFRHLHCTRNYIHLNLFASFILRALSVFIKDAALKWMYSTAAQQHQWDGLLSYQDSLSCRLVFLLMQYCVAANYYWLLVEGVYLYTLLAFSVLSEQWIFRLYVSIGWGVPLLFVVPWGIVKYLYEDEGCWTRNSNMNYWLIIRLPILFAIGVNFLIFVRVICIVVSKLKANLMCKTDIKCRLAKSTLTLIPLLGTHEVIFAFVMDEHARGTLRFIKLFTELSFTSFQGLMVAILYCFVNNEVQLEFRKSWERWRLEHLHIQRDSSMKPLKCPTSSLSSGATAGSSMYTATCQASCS
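Inverse agonists were sought by their lowering of basal cAMP reporter luciferase output in HEK293 cells stably carrying constitutively active human GLP-1R, after 24 h compound treatment.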
Tb PFK inh = T. brucei PFK enzyme inhibition. T. brucei PFK, ADP-Glo luminescence. O15648. 330,000 tested, 0.17% active. Potency, µM (highest dose often 57.5 µM), inactives show at the highest dose activity, negative = inhibition, most hits filed as inhibitors;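 also: 0% = uninhibited 1x PFK enzyme wells and -100% = no-enzyme wells; nearly all actives have a fitted effect of over 60% in size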
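Compounds were pin-transferred as a titration series up to 57 uM into substrate buffer (0.5 mM F6P, 0.1 mM ATP, pH 8.0), then 1.25 nM PFK was added and reactions ran 45 min before ADP-Glo detection.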
GLP-1R agonist = activates the human GLP-1 receptor; Potency, µM (titrated, usually from 45.6 µM), for the others: at the top dose activation, hits mostly activators; HEK293 GLP-1R CRE-luciferase, luminescence, 4-6 h; cells express a hypersensitive GLP-1R form; AID 624172; P43220; 380,000 tested, 0.007% active; also: % of control where 0% means no effect
Pin1 inhibitor = inhibitors of human Pin1; Potency, µM (highest dose often 115 µM), inactives show top-dose activity, negative = inhibition, most hits filed as inhibitors; Pin1 FP peptide displacement, HiFluor488, 10 min; 390,000 tested, 0.009% active; active = well fitted inhibition curve with a large enough effect in the polarisation, with a control signal flat, not every such curve was filed as active; inconclusive = small, poorly fitted or top-dose-only effect, or effect the other way, or a change in a side signal; inactive = no such curve, though single readings can be large or run the other way; the % refers to the polarisation; also: % is scaled to controls: 0 for no effect and ±100 for the full control effect
Target sequence (Q13526 whole entry, looked up): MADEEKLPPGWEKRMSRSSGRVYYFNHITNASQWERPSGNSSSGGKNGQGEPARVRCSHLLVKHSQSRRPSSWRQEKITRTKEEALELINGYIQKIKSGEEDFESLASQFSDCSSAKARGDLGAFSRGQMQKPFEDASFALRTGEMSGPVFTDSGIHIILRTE
Tb PGK inh = blocks T. brucei phosphoglycerate kinase; P07378; PGK/GAPDH coupled, Kinase-Glo luminescence, 60 min; Potency, µM (series often up to 57.5 µM), for inactives: at the top dose activity change, negative = inhibition, most hits filed as inhibitors; 380,000 tested, 0.043% active; AID 602233; also: % is scaled to controls: 0 for no effect and ±100 for the full control effect; nearly all actives have a fitted effect of over 60% in size
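Recombinant glycosomal PGK reaction used 1,3-bisphosphoglycerate generated in-well by GAPDH (100nM final) in 100mM TEA pH 7.6, 5mM MgCl2, 0.01% Tween-20. After 60 minutes at room temperature, ATP was read by Kinase-Glo Plus luminescence end-point.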
* marks the source's active call; other numbers are inactive results; i = inactive; ? = inconclusive; · = not tested or not shown. Unless noted, calls follow the shape of the dose curve; as a rule, active = well fitted curve in the direction sought with a large enough effect; inconclusive = small, poorly fitted or top-dose-only effect, or another doubt; inactive = no such curve, though single readings can be large; an effect the other way counts as inactive or inconclusive. Potency is read from the fitted curve at half-maximal effect.

SMILES	GLP1R cytotox	GLP1R inv ag	Tb PFK inh	GLP-1R agonist	Pin1 inhibitor	Tb PGK inh
CCc1ccc(-n2nc(CO)c(C(=O)NCCc3ccccc3)n2)cc1	-5.5%	2.0%	·	·	1.0%	0.2%
CCc1nn2c(-c3ccccc3OC)ccnc2c1-c1ccc(F)cc1	9.5%	-26.9%	·	1.3%	5.3%	7.0%
COC(=O)c1ccc(NC(=S)NC2CCc3ccccc32)cc1 (stereo not given)	?	10µM*	-4.0%	9.9%	-2.6%	-0.5%
CN(C)CC/C=C1\c2cc(Cl)ccc2Sc2cc(F)c(F)cc21	-10.6%	?	·	9.3%	6.0%	-7.3%
CCCC1=Nc2cc(C(=O)NCCCOCC)ccc2Sc2ccccc21	-10.0%	-66.8%	-5.7%	8.1%	1.6%	-3.4%
c1ccc2c(c1)OC(CCCN1CCCCC1)c1ccccc1S2 (stereo not given)	-17.1%	7.94µM*	6.9%	0.3%	4.6%	-1.0%
COc1ccc(-c2oc(NC(=O)CCl)c(C#N)c2-c2ccc(OC)cc2)cc1	?	2.24µM*	0.6%	-11.7%	6.5%	-8.5%
COc1ccc(CN2CCN(C(c3ccc(F)cc3)c3ccc(F)cc3)CC2)c(OC)c1OC	?	10µM*	·	-5.4%	-0.5%	-0.5%
COc1ccc(Cl)cc1NC(=O)CN1Cc2ccccc2C1=O	3.2%	-23.7%	·	·	-4.2%	7.6%
O=[N+]([O-])c1ccc(/C=N/N=C/c2ccc([N+](=O)[O-])o2)o1	10µM*	?	-2.5%	14.1%	-1.5%	-7.6%
Oc1ccccc1-c1cc(-c2ccco2)[nH]n1	-8.1%	-18.2%	-2.3%	-9.4%	1.0%	-8.2%
COc1ccc(Nc2c3c(nc4ccccc24)CCC3)cc1	7.94µM*	1.78µM*	3.3%	3.6%	-2.3%	-2.5%
CC(CCO)Nc1nc2c(c(=O)n(C)c(=O)n2C)n1Cc1ccc(Br)cc1 (stereo not given)	1.0%	2.7%	·	·	?	8.3%
CCCN(CCC)Cc1c(C(=O)N/N=C/C(C)=C\c2ccccc2)nnn1-c1nonc1N	-14.0%	2.82µM*	-8.5%	2.7%	-10.0%	i
CCn1cc(CN2CCC(C(=O)Nc3ccc(Oc4ccccc4)nc3)CC2)cn1	25.3%	-10.7%	1.4%	-15.3%	3.0%	-4.0%
Cc1noc(C)c1CSCC(=O)Nc1cc(C(F)(F)F)ccc1N1CCCCC1	-5.4%	?	2.1%	4.9%	13.0%	-1.9%
CS(=O)(=O)N(CC(=O)NCCSCc1ccccc1)c1cc(C(F)(F)F)ccc1Cl	-12.9%	11.2µM*	·	·	-0.7%	-0.6%
O=C(Nc1ccc(Oc2ccccc2)nc1)C1CCN(Cc2ccccc2)CC1	-26.5%	11.2µM*	2.4%	-2.9%	-3.2%	i
COc1ccc(-c2csc(NCCc3nc4cc(Cl)c(N5CCCCC5)cc4n3CCOCCO)n2)cc1	2.2%	?	·	2.8%	24.9%	3.4%
CCc1ccc(C(C(=O)NCc2ccc(OC)cc2)N(CCOC)C(=O)Cc2cccs2)cc1 (stereo not given)	?	10µM*	-11.8%	1.1%	?	-7.8%
Cc1ccc(S(=O)(=O)N2C[C@H]3n4c(=O)ccc(=O)n4C[C@H](OC(=O)NCc4ccccc4)[C@@]3(O)C2)cc1	-11.0%	?	·	-5.2%	·	-8.7%
CCCC[C@@H]1CCCO[C@@](C(=O)NCc2ccccn2)(C(F)(F)F)C1	19.0%	5.01µM*	·	-4.4%	?	-4.0%
Cc1ccc(NCc2cccn2-c2nnc(N3CCC(C(=O)NCCc4ccc(Cl)cc4)CC3)s2)cc1	-13.1%	10µM*	·	·	19.3%	·
CCc1nn(CC(=O)NCCCN(CC)CC)c(=O)c2cc3sc(C)cc3n12	-15.6%	10µM*	1.2%	8.1%	-5.4%	i
N=c1c(S(=O)(=O)c2ccc(Br)cc2)cc2c(=O)n3ccccc3nc2n1C1CCCCC1	-13.6%	90.7%	-9.7%	-0.3%	0.3%	0.3%
SMILES	GLP1R cytotox	GLP1R inv ag	Tb PFK inh	GLP-1R agonist	Pin1 inhibitor	Tb PGK inh
C=CCCCCCCCCC(=O)OC	·	·	·	-3.4%	·	·
CN(C)C(CNC(=O)c1ccc(Cl)c(S(=O)(=O)N2CCCCCC2)c1)c1ccccc1 (stereo not given)	-0.2%	7.94µM*	1.8%	9.2%	-2.4%	-2.5%
Cc1ccc(S(=O)(=O)NC(N)=NCCC[C@@H](N)C(=O)Nc2cc(C(F)(F)F)ccc2Cl)cc1	·	·	·	·	-0.2%	·
COc1ccc(S(=O)(=O)c2cn(C)c3cc(N4CCCC4)c(F)cc3c2=O)cc1	1.6%	7.5%	·	·	-3.9%	i
COc1ccc(NC(=S)N2CCCN(Cc3cccc(Cl)c3)C2)cc1	-5.7%	8.91µM*	-16.6%	12.5%	0.9%	i
Cc1ccc(NC(=O)Cn2c(-c3ccc4c(c3)OCO4)cn(-c3ccccc3)c2=O)cc1	14.6%	?	·	·	16.6%	-9.3%
COCCCN(C(=S)Nc1ccc(C)cc1Cl)C(C)c1ccncc1 (stereo not given)	7.4%	?	6.1%	-2.4%	2.7%	i
CCOc1ccc(CNCc2ccccc2Cl)cc1	-1.2%	-3.9%	1.8%	5.0%	-3.5%	i
Cc1ccc(N2C(=O)CSC23C(=O)Nc2ccccc23)cc1F (stereo not given)	-5.2%	-11.8%	·	-6.8%	-14.1%	-9.1%
CCCOC(=O)/C(=C\C=C\c1ccccc1)NC(=O)c1ccccc1	9.7%	2.51µM*	5.5%	21.6%	-0.6%	4.1%
Cc1ccc(C(=O)NC(NC(=S)Nc2ccc(S(N)(=O)=O)cc2)C(Cl)(Cl)Cl)cc1 (stereo not given)	-25.3%	5.62µM*	-1.6%	-6.2%	8.2%	1.6%
c1ccc2c(CCC3CCNCC3)c[nH]c2c1	·	·	·	6.1%	·	·
NS(=O)(=O)c1ccc(CCNCc2ccccc2OCc2ccc(Cl)cc2)cc1	-28.9%	7.94µM*	0.5%	-5.5%	-3.9%	-10.8%
Cn1c(=N)n(CC(=O)c2ccc(Cl)c(Cl)c2)c2ccccc21	12.6%	7.08µM*	-22.7%	-8.4%	2.3%	-5.9%
Cc1ccc(/C=N/NC(=O)CSc2nc3ccccc3n2Cc2ccc(Cl)cc2)o1	-23.3%	10µM*	1.5%	-8.7%	21.0%	1.0%
CCc1cccc(NC(=O)C(Cc2ccccc2)NS(=O)(=O)c2ccc3c(c2)oc(=O)n3C)c1 (stereo not given)	-9.7%	15.1%	·	·	10.4%	-9.2%
CC(C)NC(=O)C1CCN(C(=O)N2CC(C)Oc3ccccc32)CC1 (stereo not given)	3.2%	2.6%	·	·	-0.2%	-0.6%
Cc1cc(Nc2ccc(C)c(C)c2)c2ccccc2n1	?	?	-1.5%	3.2%	34.4%	-0.6%
C=C1C[C@@H]2[C@H]3CCC4=CC(=O)C=C[C@]4(C)[C@@]3(F)[C@@H](O)C[C@]2(C)[C@]1(O)C(=O)COC(C)=O	·	·	·	0.0%	·	·
